Source: PubChem BioAssay AID1626 (SRMLSC, 2009)
Where “and” joins values, the source holds several entries; their conditions need not be identical. Identical values can stand only once. Out of some 220,000 compounds screened, about 2,000 (0.91%) were called active. Not shown: some 2% with an inconclusive outcome. No stated cut-off is given here; in the data, inconclusive means inhibition above about 80% without an active follow-up result; inactive means below that; test concentration not stated here. A selection follows. Measured potencies and affinities stand elsewhere.

Experiment: M. tuberculosis H37Rv growth inhibitors, H37Rv strain (AID 1626);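 further: bacteria incubated seven days before Alamar blue readout; 0% = bacteria only wells and 100% = bacteria with antibiotic wells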
Conditions: stronger effect = higher value, concentration not given here
For C[n+]1c2n(c3ccccc31)N=C(c1ccc(-c3ccccc3)cc1)CS2, the inhibition was 5.47% (inactive). For C[n+]1c2n(c3ccccc31)N=C(c1ccccc1)CS2, the inhibition was -4.82% (inactive) and 0% (inactive). In the case of O=C(N/N=C/c1ccc2c(c1)OCO2)c1ccc(COc2cccc3cccnc23)cc1, the inhibition is reported as 0.48% (inactive). For COCC(=O)NNC(=S)Nc1cccc(C)c1C, the inhibition was 9.36% (inactive). With COC(=O)c1ccc(C(=O)OC)c(NC(=S)N2CCOCC2)c1 the inhibition was 5.12% (inactive). In the case of CCN(CC)C(=O)CSc1nnc2nnc3cc(C)ccc3n12, the inhibition is reported as 65.9% (inactive). With CCN(CC)C(=O)CSc1nnc2nnc3cc(OC)ccc3n12 the inhibition was 44% (inactive). For CCOc1ccc(-c2onc(C(F)(F)F)c2-c2cscn2)c(O)c1, the inhibition was 6.75% (inactive). For COc1cc(/C=C/C(=O)O)cc(S(=O)(=O)Nc2ccccc2Oc2ccccc2)c1OC, the inhibition was -0.26% (inactive). For CSc1sc(C(=O)N2CCCCC2)c(-c2cccs2)c1C#N, the inhibition was -3.75% (inactive). For COc1ccc(C2=NC(C(F)(F)F)(C(F)(F)F)c3c(n(C)c(=O)n(C)c3=O)N2)cc1, the inhibition was -0.04% (inactive). In the case of Cn1c2c(c(=O)n(C)c1=O)C(C(F)(F)F)(C(F)(F)F)N=C(c1ccccc1Cl)N2, the inhibition is reported as -9.88% (inactive). With CCOC(=O)c1c(CN2CCC(C)CC2)n(C)c2cc(Br)c(OC)cc12 the inhibition was 11.6% (inactive). For COc1ccccc1NS(=O)(=O)c1cc(C)ccc1C, the inhibition was -7.48% (inactive). For CC(NC(=O)c1ccccc1F)c1nnc(SCc2nc3ccccc3c(=O)[nH]2)n1C (stereo unspecified), the inhibition was -3.02% (inactive). With O=c1[nH]cnc2sc(-c3ccccc3)cc12 the inhibition was 40% (inactive). In the case of CNc1ncnc2sc(-c3ccccc3)cc12, the inhibition is reported as -0.065% (inactive). With Cc1sc2nc(Cc3ccccc3)[nH]c(=O)c2c1-c1ccccc1 the inhibition was -4.69% (inactive). In the case of Cc1c(-c2ccccc2)sc2nc[nH]c(=S)c12, the inhibition is reported as 89.6% (inactive). For c1ccc2c(c1)NC1(CCCCCC1)n1c-2nc2ccccc21, the inhibition was -3.46% (inactive). For COc1ccc(CCn2c(-c3ccc(Cl)cc3)n[nH]c2=S)cc1OC, the inhibition was 1.97% (inactive). For COc1ccc(C(=O)NCCc2nnc3ccc(SCC(=O)Nc4cc(C)on4)nn23)cc1, the inhibition was 14.5% (inactive). In the case of COc1ccc(C(CC(=O)Nc2nccs2)n2cccc2)cc1 (stereo unspecified), the inhibition is reported as -4.49% (inactive). In the case of O=[N+]([O-])c1ccc(-n2nnnc2-c2ccccc2)cc1, the inhibition is reported as 1.98% (inactive). In the case of CCOC(=O)c1nnn(-c2ccc([N+](=O)[O-])cc2[N+](=O)[O-])c1C, the inhibition is reported as -6.3% (inactive). For Cc1ccc(-c2csc3nc(C)n(N)c(=O)c23)cc1, the inhibition was 3.11% (inactive). For COc1ccc(C(=O)COC(=O)CNC(=O)C2CCCCC2)c(OC)c1, the inhibition was -2.99% (inactive). With COc1ccc(O)c(C(=O)CC(=O)c2ccccc2)c1 the inhibition was 0.06% (inactive). In the case of COc1ccc(O)c(C(=O)CC(=O)c2ccc(F)cc2)c1, the inhibition is reported as -1.1% (inactive). In the case of COc1ccccc1CCNC(=O)Cc1cccs1, the inhibition is reported as 4.99% (inactive). In the case of Cc1cccc(N(CC(N)=O)S(C)(=O)=O)c1C, the inhibition is reported as 9.11% (inactive). With Cc1ccc2nc(NC(=O)C(NS(=O)(=O)c3cccc4nsnc34)C(C)C)sc2c1 (stereo unspecified) the inhibition was 11.5% (inactive). In the case of COc1ccc(NC(=S)NCc2ccco2)c(OC)c1, the inhibition is reported as -0.51% (inactive). For CCOc1ccc(CCNC(=O)CSc2cc(=O)n(C)c3cc(Cl)ccc23)cc1OCC, the inhibition was -8.35% (inactive). With CCOc1ccc(N/C(C)=C/C(=O)c2ccc3c(c2)OCCO3)cc1 the inhibition was 77.8% (inactive). For COC(=O)c1ccc(N/C=C\C(=O)c2ccc3c(c2)OCO3)cc1, the inhibition was 17.8% (inactive). In the case of COc1ccc(N/C=C\C(=O)c2ccc3c(c2)OCO3)cc1, the inhibition is reported as 77.1% (inactive). With COc1ccc(C(=O)/C=C(\C)Nc2ccc3c(c2)OCO3)cc1 the inhibition was 53.2% (inactive). In the case of CC(=O)Nc1ccc(N/C=C/C(=O)c2ccc(C)o2)cc1, the inhibition is reported as 7.24% (inactive). With COc1ccc(OC)c(N/C(C)=C/C(=O)c2ccc(C)o2)c1 the inhibition was -3.01% (inactive). In the case of COCCN(CCOC)C(=O)C1CCCN(S(=O)(=O)c2ccc(NC(=O)OC)cc2)C1 (stereo unspecified), the inhibition is reported as -2.59% (inactive). In the case of COc1cccc(Oc2coc3cc(OC(=O)N4CCOCC4)ccc3c2=O)c1, the inhibition is reported as -2.14% (inactive). For CN(C)CCCN(C(=O)c1ccc(S(=O)(=O)N(C)C)cc1)c1nc2cc3c(cc2s1)OCO3, the inhibition was -1.53% (inactive). In the case of CCOC(=O)c1ccccc1NC(=O)Cn1cnc2c(nnn2-c2ccc(C)cc2)c1=O, the inhibition is reported as 1.13% (inactive). In the case of O=[N+]([O-])c1ccc(N2CCN(S(=O)(=O)c3ccccc3)CC2)cc1NCc1ccco1, the inhibition is reported as -1.65% (inactive). In the case of O=S(=O)(NCc1ccccc1)c1ccc(S(=O)(=O)N(Cc2ccccn2)C2CCCC2)cc1, the inhibition is reported as -1.41% (inactive). In the case of O=C1CC(/C=C/c2ccccc2)=Nc2ccccc2N1, the inhibition is reported as 2.15% (inactive). For O=C1CC(/C=C/c2ccncc2)=Nc2ccccc2N1, the inhibition was -0.28% (inactive). In the case of CCOc1cccc(-c2cc(-c3n[nH]c(=S)n3CC)c3ccccc3n2)c1, the inhibition is reported as 14.2% (inactive). In the case of COc1ccc(CNC(=O)COC(=O)C2CCN(S(=O)(=O)c3ccccc3C(F)(F)F)CC2)cc1, the inhibition is reported as 1.6% (inactive). For CC1C(c2ccccc2)C(C#N)(C#N)C2(C#N)C(=O)NC1(N)C2C (stereo unspecified), the inhibition was -0.87% (inactive). In the case of O=[N+]([O-])c1ccc(Sc2cccc3cccnc23)cc1, the inhibition is reported as 30.8% (inactive). With O=[N+]([O-])c1ccc(CSc2nc3ccccc3o2)cc1 the inhibition was -1.9% (inactive). With O=[N+]([O-])c1cc(Cl)ccc1Sc1cccc2cccnc12 the inhibition was 28.5% (inactive). In the case of O=[N+]([O-])c1ccc(Cl)cc1Sc1nc2ccccc2o1, the inhibition is reported as -9.56% (inactive). With O=C(c1ccc(Cl)c(S(=O)(=O)N2CCCC2)c1)N1CCN(c2ccc(F)cc2)CC1 the inhibition was 3.62% (inactive). For COc1ccc(NC(=O)CSc2nc(NS(=O)(=O)c3ccccc3)cc(=O)[nH]2)cc1, the inhibition was 3.87% (inactive). With CC(Sc1ccccc1)C(=O)Nc1ccccc1C(=O)N1CCOCC1 (stereo unspecified) the inhibition was -11.3% (inactive). With CC(C)(C)c1cc(-c2ccccc2)no1 the inhibition was 10.7% (inactive). In the case of COc1ccc(C(=O)Nc2ccc(N3CCN(Cc4ccccc4)CC3)cc2)cc1, the inhibition is reported as 4.64% (inactive). In the case of COc1ccccc1C(=O)Nc1ccc(N2CCN(Cc3ccccc3)CC2)cc1, the inhibition is reported as 40.9% (inactive).
